Records with an inconclusive call do not appear. The source made the active and inactive calls. The call rests on the fitted dose curve; in most records, active means well fitted curve in the direction sought with a large enough effect; inconclusive means small, poorly fitted or top-dose-only effect, or another doubt; inactive means no such curve, though single readings can be large; an effect the other way counts as inactive or inconclusive.
What was measured:
[1] = Cellular Toxicity (caspase-3) Mesangial (AID 660); conditions: mesangial cells, normalized: DMSO 0%, 100 µM tamoxifen 100%; at 91.7 µM (top of the series);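 further: combined caspase 3 and 7 activity read by Caspase-Glo luminescence; cells exposed to compound for 16 h before the caspase read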
In short: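 Seed cells derived from normal human renal glomeruli, incubate 5 h, add compounds across concentrations and incubate 16 h at 37 °C. Caspase 3/7 activation is then quantified by luciferase light, with AC50 derived by Hill modeling.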

[2] = Cellular Toxicity (caspase-3) SK-N-SH (AID 661);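 further: 0% = DMSO basal and 100% = 10 µM staurosporine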
In short: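 Cells were seeded and incubated 5 hr at 37 °C, dosed with compound over a concentration range for 16 hr, then given Caspase-Glo 3/7 reagent for 1 hr at room temperature before luminescence reading.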

[3] = Cellular Toxicity (caspase-3) H-4-II-E (AID 663); conditions: H-4-II-E rat hepatoma, scaled: DMSO 0%, 100 µM tamoxifen 100%; at 92.2 µM (top of the series);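 further: cells exposed to compound for 16 hr before readout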
In short: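 Caspase 3/7 activation measured by luminescent aminoluciferin substrate cleavage after 16 hr compound treatment of H-4-II-E cells in complete medium. Increase normalized between DMSO (basal) and 100 uM tamoxifen (100%); Hill-equation AC50 from concentration-response.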

[4] = Cellular Toxicity (caspase-3) Hek293 (AID 664); conditions: HEK293 caspase-3 activation, DMSO = 0%, 100 µM tamoxifen = 100%; at 92.2 µM (top of the series);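 further: cells exposed to compound for 16 h at 37 °C before readout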
In short: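 qHTS, HEK293 (human embryonic kidney), 16 h cpd exposure in complete medium. Caspase-3/7 activation = luminescence increase; normalized to DMSO/100 uM tamoxifen; Hill-fit AC50.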

[5] = Cellular Toxicity (caspase-3) N2a (AID 665);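 further: compound exposure lasted 16 h at 37 °C before readout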
In short: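 Caspase-3/7 activation, measured as increased luminescence from aminoluciferin release, is quantified in mouse N2a cells exposed to compounds for 16 h. Values are normalized to DMSO and 10 uM staurosporine, with AC50 derived by Hill modelling.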

[6] = Cellular Toxicity (caspase-3) NIH 3T3 (AID 666);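 further: caspase signal read after 16 h compound exposure; 0% = DMSO basal and 100% = 100 µM tamoxifen stimulation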
In short: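 Cells were plated at 1000 per well and incubated 5 hr at 37°C, then compound was added for 16 hr. Caspase-Glo 3/7 reagent followed for 20 min at room temperature before luminescence was read.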

[7] = Cellular Toxicity (caspase-3) Renal Proximal Tubule (AID 667); conditions: Potency: caspase-3 activation;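 further: cells exposed to compound for 16 hours at 37 °C before detection; 0% = DMSO basal and 100% = 10 µM staurosporine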
In short: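 In qHTS format, rat primary proximal tubule cells seeded at 1000 per well are exposed to compounds for 16 hours at 37 °C. An increase in Caspase-Glo 3/7 luminescence indicates caspase activation.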

[8] = molecular target: Cytochrome P450 3A4 (Homo sapiens) (UniProt P08684); assay: qHTS Assay for Inhibitors and Substrates of Cytochrome P450 3A4 (AID 884); further: on the % scale 0 is the no-effect control and ±100 the full control effect; nearly all actives have a fitted effect of over 50% in size
Sequence of Cytochrome P450 3A4 (Homo sapiens) (P08684 whole entry, looked up): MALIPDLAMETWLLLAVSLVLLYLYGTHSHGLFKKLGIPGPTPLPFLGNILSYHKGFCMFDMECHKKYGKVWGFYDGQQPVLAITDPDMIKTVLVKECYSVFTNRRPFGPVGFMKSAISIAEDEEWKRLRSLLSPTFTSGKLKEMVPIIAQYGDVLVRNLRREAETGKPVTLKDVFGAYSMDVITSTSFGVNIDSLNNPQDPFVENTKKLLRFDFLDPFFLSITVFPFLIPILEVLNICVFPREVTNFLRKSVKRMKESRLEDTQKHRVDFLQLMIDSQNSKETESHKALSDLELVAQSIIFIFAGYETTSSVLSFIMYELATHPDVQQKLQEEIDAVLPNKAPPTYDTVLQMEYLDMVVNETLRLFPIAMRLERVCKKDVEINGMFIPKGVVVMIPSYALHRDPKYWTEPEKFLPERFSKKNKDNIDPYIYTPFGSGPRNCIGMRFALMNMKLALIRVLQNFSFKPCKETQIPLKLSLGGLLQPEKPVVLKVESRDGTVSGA
In short: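 Luminescent readout of luciferin produced by CYP3A4 (20 nM) dealkylation of Luciferin-PPXE, 25 uM (its KM). NADPH-driven reaction ran 60 min at RT after 10 min compound preincubation; data scaled to 57 uM ketoconazole as 100% inhibition.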

[9] = MultiTox-Fluor Cytotoxicity Assay - LYMP1-001 - Dead Cells (AID 946)
In short: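 Cytotoxicity as increased dead-cell protease fluorescence (bis-AAF-R110, 485/520 nm), read 60 min after MultiTox-Fluor reagent. Human lymphoblastoid line exposed 16 h; Hill-fitted AC50, with DMSO as 0% and 15 uM tetraoctylammonium bromide as 100%.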

[10] = MultiTox-Fluor Cytotoxicity Assay - LYMP1-001 - Live Cells (AID 947);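 further: 0% = DMSO only and full inhibition = tetraoctylammonium bromide control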
[11] = Cell Viability - LYMP1-002 - Assay at 16 hr (AID 948);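 further: 0% = DMSO alone and full effect = 92 µM tetraoctylammonium bromide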
In short: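 Acute cytotoxicity is scored as a concentration-dependent fall in intracellular ATP in a human lymphoblastoid line (LYMP1-002) after 16 hr compound exposure at 37 C, measured by luciferase luminescence.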

[12] = MultiTox-Fluor Cytotoxicity Assay - LYMP1-002 - Live Cells (AID 955); further: on the % scale 0 is the no-effect control and ±100 the full control effect
In short: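 Cells were seeded at 2500 per well and incubated 5 hr. Compounds were then added for 16 hr at 37 C, followed by MultiTox-Fluor reagent for 60 min at room temperature and fluorescence reading of viable-cell protease signal.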

[13] = MultiTox-Fluor Cytotoxicity Assay - LYMP1-003 - Dead Cells (AID 961); further: nearly all actives have a fitted effect of over 70% in size
In short: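 Dead-cell protease release, detected as bis-AAF-R110 fluorescence at 485/520 nm, was measured in LYMP1-003 cells after 16 h compound treatment at 37 C. AC50 values came from Hill-modeled qHTS curves normalized to DMSO (0%) and 15 uM tetraoctylammonium bromide (100%).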

[14] = MultiTox-Fluor Cytotoxicity Assay - LYMP1-003 - Live Cells (AID 962);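 further: 0% = DMSO only and full loss = 92 µM tetraoctylammonium bromide; cytotoxic hits lower the live-cell protease signal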
In short: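 Acute cytotoxicity is scored as a drop in live-cell protease activity in human lymphoblastoid LYMP1-003 cells after 16 hr compound exposure at 37 C. AC50 values come from Hill-equation modelling of concentration-response data.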

[15] = Cell Viability - LYMP1-003 - Assay at 24 hr (AID 963);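 further: plate controls were DMSO only for no effect and tetraoctylammonium bromide positive control for full effect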
In short: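 Cytotoxicity is scored as a concentration-dependent fall in ATP-linked luciferase signal in human lymphoblastoid LYMP1-003 cells treated 24 hr at 37 C in complete culture medium.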

[16] = Cell Viability - LYMP1-003 - Assay at 40 hr (AID 964); further: on the % scale 0 is the no-effect control and ±100 the full control effect; nearly all actives have a fitted effect of over 60% in size
In short: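 Luminescent ATP signal (CellTiter-Glo) served as the viability read-out after 40 hr compound treatment of human lymphoblastoid LYMP1-003 cells at 37 C. Decreases in ATP were fitted with the Hill equation to give AC50.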

[17] = Cell Viability - LYMP2-003 (AID 965);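 further: cells exposed to compounds for 24 h before reading; 0% = DMSO only and full effect = 92 µM tetraoctylammonium bromide; nearly all actives have a fitted effect of over 50% in size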
In short: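 Acute cytotoxicity is scored as a concentration-dependent drop in intracellular ATP, measured by luciferase luminescence in human lymphoblastoid cells treated for 24 hours at 37 C. AC50 values derive from Hill-equation modelling.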

[18] = MultiTox-Fluor Cytotoxicity Assay - LYMP1-002 - Dead Cells (AID 960); further: nearly all actives have a fitted effect of over 60% in size
In short: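 Cells were plated, rested 5 hr, then treated with compound dilution series for 16 hr at 37 C. After adding substrate reagent and 60 min at room temperature, dead-cell protease fluorescence gave concentration-response curves fitted by the Hill equation.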

[19] = Cell Viability - LYMP2-001 (AID 921);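 further: cells exposed to compound for 24 h at 37 °C; 0% = DMSO only and full inhibition = tetraoctylammonium bromide control wells; nearly all actives have a fitted effect of over 70% in size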
In short: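 qHTS, 1536-well; lymphoblastoid cells, 24 hr compound, 37 C; ATP by CellTiter-Glo, 30 min RT; luminescence; Hill-fit AC50.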

[20] = molecular target: Cytochrome P450 3A4 (Homo sapiens) (UniProt P08684); assay: qHTS Assay for Activators of Cytochrome P450 3A4 (AID 885); further: nearly all actives have a fitted effect of over 65% in size
In short: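 Luminescent readout of luciferin formed from 25 uM Luciferin-PPXE (KM level) by 20 nM CYP3A4 in 200 mM KPO4, with 60 min NADPH-driven reaction at room temperature after 10 min compound exposure. Ketoconazole (57 uM) defined 100% inhibition.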

CCOCCO
inactive: caspase-3 activation [1] -0.559% | outcome [2] | caspase-3 activation [3] -0.494% | caspase-3 activation [4] -0.913% | outcome [5] | outcome [6] | Potency [7] | Potency [8] | outcome [9] | outcome [10] | outcome [11] | outcome [12] | Potency [13] | Potency [14] | Potency [15] | Potency [16] | Potency [17]

Cc1cccc(C(=O)O)c1
inactive: caspase-3 activation [1] -1.17% | outcome [2] | caspase-3 activation [3] -1.62% | caspase-3 activation [4] -3.34% | outcome [5] | outcome [6] | Potency [7] | Potency [8] | outcome [9] | outcome [10] | outcome [11] | outcome [12] | outcome [18] | Potency [13] | Potency [14] | Potency [15] | Potency [16] | Potency [17]

CC(CCl)OC(C)CCl (stereo not drawn)
inactive: caspase-3 activation [1] -0.591% | outcome [2] | caspase-3 activation [3] 0.133% | caspase-3 activation [4] 1.69% | outcome [5] | outcome [6] | Potency [7] | Potency [8] | outcome [9] | outcome [10] | outcome [12] | outcome [18] | Potency [13] | Potency [14] | Potency [15] | Potency [16] | Potency [17]

CN(C)CCCNCCCN
inactive: caspase-3 activation [1] -0.219% | outcome [2] | caspase-3 activation [3] -0.0657% | caspase-3 activation [4] 0.619% | outcome [5] | outcome [6] | Potency [7] | Potency [8] | outcome [9] | outcome [10] | outcome [11] | outcome [12] | outcome [18] | Potency [13] | Potency [14] | Potency [15] | Potency [16] | Potency [17]

C=C(C)C(=O)OCCCCCCCCCC
inactive: caspase-3 activation [1] -0.0364% | outcome [2] | caspase-3 activation [3] -0.285% | caspase-3 activation [4] 2.37% | outcome [5] | outcome [6] | Potency [7] | Potency [8] | outcome [9] | outcome [11] | outcome [12] | outcome [18] | Potency [13] | Potency [14] | Potency [15] | Potency [16] | Potency [17]

O=Cc1ccccc1Cl
inactive: caspase-3 activation [1] -0.514% | outcome [2] | caspase-3 activation [3] 2.39% | caspase-3 activation [4] 2.31% | outcome [5] | outcome [6] | Potency [7] | Potency [8] | outcome [9] | outcome [10] | outcome [11] | outcome [12] | outcome [18] | Potency [13] | Potency [14] | Potency [15] | Potency [16] | Potency [17]

CCCOCC(C)O (stereo not drawn)
inactive: caspase-3 activation [1] 0.289% | outcome [2] | caspase-3 activation [3] -0.784% | caspase-3 activation [4] -1.05% | outcome [5] | outcome [6] | Potency [7] | Potency [8] | outcome [9] | outcome [10] | outcome [11] | outcome [12] | outcome [18] | Potency [13] | Potency [14] | Potency [15] | Potency [16] | Potency [17]

CC(C)CO
inactive: caspase-3 activation [1] 0.186% | outcome [2] | caspase-3 activation [3] -0.412% | caspase-3 activation [4] -2.74% | outcome [5] | outcome [6] | Potency [7] | Potency [19] | outcome [9] | outcome [10] | outcome [11] | outcome [12] | Potency [13] | Potency [14] | Potency [15] | Potency [16] | Potency [17]

Nc1cc(Cl)c(N)c(Cl)c1
inactive: caspase-3 activation [1] -0.0656% | outcome [2] | caspase-3 activation [3] 1.21% | caspase-3 activation [4] -2.67% | outcome [5] | Potency [7] | outcome [20] | outcome [9] | outcome [10] | outcome [11] | outcome [12] | Potency [13] | Potency [15] | Potency [16] | Potency [17]

CC#N
inactive: caspase-3 activation [1] 1.61% | outcome [2] | caspase-3 activation [3] 0.385% | caspase-3 activation [4] 1.27% | outcome [5] | Potency [7] | Potency [8] | Potency [19] | outcome [9] | outcome [10] | outcome [11] | outcome [12] | outcome [18] | Potency [13] | Potency [14] | Potency [15] | Potency [16] | Potency [17]

CCCCC(CC)COC(=O)CCCCC(=O)OCC(CC)CCCC (stereo not drawn)
inactive: caspase-3 activation [1] 0.289% | outcome [2] | caspase-3 activation [3] -0.0264% | caspase-3 activation [4] 0.675% | outcome [5] | outcome [6] | Potency [7] | outcome [9] | outcome [11] | outcome [12] | outcome [18] | Potency [13] | Potency [14] | Potency [15] | Potency [16] | Potency [17]

c1ccc2[nH]cnc2c1
inactive: caspase-3 activation [1] 0.6% | outcome [2] | caspase-3 activation [3] -0.984% | caspase-3 activation [4] -0.791% | outcome [5] | Potency [7] | Potency [8] | Potency [19] | outcome [9] | outcome [10] | outcome [11] | outcome [12] | outcome [18] | Potency [13] | Potency [14] | Potency [15] | Potency [16] | Potency [17]

S=C([S-])NCCNC(=S)[S-].[Zn+2]
inactive: caspase-3 activation [1] -0.549% | outcome [2] | caspase-3 activation [3] -1.93% | caspase-3 activation [4] 3% | outcome [5] | outcome [6] | Potency [7] | outcome [20] | Potency [19] | outcome [11] | outcome [12] | outcome [18] | Potency [13] | Potency [14] | Potency [15] | Potency [16] | Potency [17]

ClC/C=C/CCl
inactive: caspase-3 activation [1] 0.143% | outcome [2] | caspase-3 activation [3] 3.85% | caspase-3 activation [4] 1.61% | outcome [5] | Potency [7] | Potency [8] | outcome [9] | outcome [10] | outcome [11] | outcome [12] | outcome [18] | Potency [13] | Potency [14] | Potency [15] | Potency [16] | Potency [17]

C=CCOC(=O)CCCCCCCC
inactive: caspase-3 activation [1] 0.626% | outcome [2] | caspase-3 activation [3] -0.694% | caspase-3 activation [4] 1.74% | outcome [5] | Potency [7] | Potency [8] | outcome [9] | Potency [13] | Potency [14] | Potency [15] | Potency [16]
